Results filed as inconclusive are left out. The source made the active and inactive calls. The calls were made as follows: active = hit-call score of the fitted dose curve at least 0.9, where 1 is the maximum; inconclusive = response in the unintended direction; inactive = score below 0.9.

Sequence of Nuclear receptor subfamily 1 group I member 2 (Homo sapiens) (O75469 whole entry, looked up, the tested form may be a part): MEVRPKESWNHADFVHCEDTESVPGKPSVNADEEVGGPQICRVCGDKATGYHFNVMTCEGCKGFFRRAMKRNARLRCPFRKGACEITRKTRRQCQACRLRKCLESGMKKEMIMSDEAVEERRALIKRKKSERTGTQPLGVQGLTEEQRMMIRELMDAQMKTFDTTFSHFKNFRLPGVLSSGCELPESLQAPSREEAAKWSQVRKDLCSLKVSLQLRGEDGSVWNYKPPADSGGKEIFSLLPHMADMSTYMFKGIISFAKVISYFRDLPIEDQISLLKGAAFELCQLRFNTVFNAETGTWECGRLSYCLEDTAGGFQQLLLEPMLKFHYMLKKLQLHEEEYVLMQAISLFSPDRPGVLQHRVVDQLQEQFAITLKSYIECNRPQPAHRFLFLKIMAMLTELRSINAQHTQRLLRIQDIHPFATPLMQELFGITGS
Sequence of human Retinoic Acid Receptor gamma (RARg), RARG (gene 5916) (P13631 whole entry, looked up, the tested form may be a part): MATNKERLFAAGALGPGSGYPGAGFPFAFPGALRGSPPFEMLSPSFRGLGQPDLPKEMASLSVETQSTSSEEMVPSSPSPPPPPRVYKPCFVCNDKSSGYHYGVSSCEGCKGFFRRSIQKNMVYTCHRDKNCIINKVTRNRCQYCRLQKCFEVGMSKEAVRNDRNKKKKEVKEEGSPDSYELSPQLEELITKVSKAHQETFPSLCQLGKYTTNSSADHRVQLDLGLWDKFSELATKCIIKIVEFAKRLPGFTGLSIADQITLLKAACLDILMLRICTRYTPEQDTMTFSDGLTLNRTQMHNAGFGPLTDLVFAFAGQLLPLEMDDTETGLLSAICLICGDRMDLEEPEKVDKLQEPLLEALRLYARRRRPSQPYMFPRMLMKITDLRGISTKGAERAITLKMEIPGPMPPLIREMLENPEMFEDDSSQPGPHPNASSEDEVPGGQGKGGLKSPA

For one experiment, the target named is Nuclear receptor subfamily 1 group I member 2 (Homo sapiens) (UniProt O75469). The experiment is described as follows: ATG_PXR_TRANS: Attagene TRANS-FACTORIAL HepG2 Assay for human Pregnane X Receptor (PXR) (AID 2283008). In outline:
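Read-out is fluorescence of labelled reporter cDNA fragments separated by capillary electrophoresis after RT-PCR and HpaI digestion. Source: HepG2 cells carrying PXR-GAL4/UAS reporter constructs, treated 24 h; activity fitted upward relative to DMSO.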
Consider `OCCCc1cccnc1`, for which the call was inactive.
Same read-out and setting: then `N#Cc1ccccc1O`, with “inactive”; and `COC(F)(C(F)F)C(F)(F)F` (stereo unspecified), with “inactive”.
Broadly, the AC50 is the midpoint of the concentration-response curve, whichever way the signal moves. On to `Nc1c(Br)cc([N+](=O)[O-])cc1Br`, for which the AC50 was 26.8 µM (active).
As for `CCC(Cc1c(I)cc(I)c(N)c1I)C(=O)O` (stereo unspecified), the result was inactive.
In the case of `CCC/C=C/CO`, the result was inactive.
The same measure, in the same setting: then `CCOCN(C(=O)CS(=O)(=O)O)c1c(C)cccc1CC`, with “inactive”.
Consider `C[C@]12CC[C@H]3C(=CCc4cc(O)ccc43)[C@@H]1CCC2=O`, for which the concentration at half-maximal activity (AC50) is 26.6 µM (active).
As to `O=C1C=CC(=O)N1c1ccc(Cc2ccc(N3C(=O)C=CC3=O)cc2)cc1`, the compound was classed as inactive.
On the same count and under the same terms, then `CN(N=O)C(=O)N[C@@H]1[C@@H](O)[C@H](O)[C@@H](CO)O[C@@H]1O`, with “inactive”.
Take `O=C1c2c(O)ccc(Nc3ccc(CCO)cc3)c2C(=O)c2c([N+](=O)[O-])ccc(O)c21`: the AC50 is 6.55 µM (active).
As for `Nc1cc([N+](=O)[O-])cc(Cl)c1O`, the call was inactive.
Same read-out and setting: with `CC(=O)CCC(C)C` the entry was “inactive”; with `CCOC(=O)CC(=O)C(F)(F)C(F)(F)F`, “inactive”; with `O=S(=O)(O)CCC(F)(F)C(F)(F)C(F)(F)C(F)(F)F`, “inactive”.
In the case of `CCc1cc(Cc2cc(CC)c(N)c(CC)c2)cc(CC)c1N`, the concentration at half-maximal activity (AC50) was 1.08 µM (active).
Turning to `CCN=c1cc2oc3cc(NCC)c(C)cc3c(-c3ccccc3C(=O)OCC)c-2cc1C`, the compound was classed as inactive.
Take `Cc1ccc2c(c1)OCC(=O)CO2`: the compound was called inactive.
For `CCn1c2ccccc2c2ccccc21`, the AC50 was 10.3 µM (active).
Take `CCCCCCCCn1sc(Cl)c(Cl)c1=O`: the outcome was inactive.
In the case of `CC(=O)c1ccccc1N`, the compound was classed as inactive.
On the same count and under the same terms, with `Cc1cnccn1` the entry was “inactive”; with `CSc1ccc(O)cc1C`, “inactive”.
Same read-out and setting: then `CN(C)C(C)(C)CO`, with “inactive”; and `COCCC(=O)OC`, with “inactive”; and `C=C(C)CCCC`, with “inactive”.
Same read-out and setting: then `CCOC(=O)CCC(C)=O`, with “inactive”; and `Cc1ccc([N+](=O)[O-])c(C)c1`, with “inactive”.

The target of the next experiment is human Retinoic Acid Receptor gamma (RARg), RARG (gene 5916) (UniProt P13631). Briefly: ATG_RARg_TRANS: Attagene TRANS-FACTORIAL HepG2 Assay for human Retinoic Acid Receptor gamma (RARg) (AID 2283009). In outline:
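HepG2, RARg-GAL4 TRANS system, 24 h exposure; reporter mRNA by RT-PCR + CE fluorescence; increase over DMSO.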
Consider `OCCCc1cccnc1`, for which the call was inactive.
On the same count and under the same terms, with `N#Cc1ccccc1O` the entry was “inactive”; with `Nc1cccnc1N`, “inactive”.
For `Nc1c(Br)cc([N+](=O)[O-])cc1Br`, the compound was classed as inactive.
On the same count and under the same terms, then `OCCCCC(F)(F)C(F)(F)C(F)(F)C(F)(F)F`, with “inactive”; and `CCOCN(C(=O)CS(=O)(=O)O)c1c(C)cccc1CC`, with “inactive”; and `O=C(Cl)c1ccc(Cl)cc1Cl`, with “inactive”.
On the same count and under the same terms, with `C[C@]12CC[C@H]3C(=CCc4cc(O)ccc43)[C@@H]1CCC2=O` the entry was “inactive”; with `CN(N=O)C(=O)N[C@@H]1[C@@H](O)[C@H](O)[C@@H](CO)O[C@@H]1O`, “inactive”.
The same measure, in the same setting: then `O=C1c2c(O)ccc(Nc3ccc(CCO)cc3)c2C(=O)c2c([N+](=O)[O-])ccc(O)c21`, with “inactive”.
With `CC(=O)CCC(C)C`, the outcome was inactive.
On to `CCOC(=O)CC(=O)C(F)(F)C(F)(F)F`, for which the compound was called inactive.
Same read-out and setting: with `CCc1cc(Cc2cc(CC)c(N)c(CC)c2)cc(CC)c1N` the entry was “inactive”; with `CCn1c2ccccc2c2ccccc21`, “inactive”; with `Cc1ccc(S(=O)(=O)C(I)I)cc1`, “inactive”.
Same read-out and setting: then `Cc1cnccn1`, with “inactive”; and `CSc1ccc(O)cc1C`, with “inactive”.
Consider `C=C(C)CCCC`, for which the call was inactive.

The values above are taken from PubChem BioAssay (EPA / NIEHS).
